Measurements: PubChem BioAssay (Tox21)
Inconclusive results are not listed. Active and inactive are the calls of the source. Unless noted, the call rests on the fitted dose curve; in most records, active means well fitted curve in the direction sought with a large enough effect in the repeat runs; inconclusive means weak or mixed curves; inactive means no such curve, though single readings can be large; an effect the other way counts as inactive or inconclusive.

Key:
[1] = target: Luciferin 4-monooxygenase (Photinus pyralis) (UniProt P08659); assay: qHTS assay to identify small molecule inhibitors of firefly luciferase (AID 1224835); further: nearly all actives have a fitted effect of over 25% in size; further: potency means the concentration at half of the fitted maximal effect; on activity change, negative = inhibition: series mostly up to about 120 µM
Sequence of Luciferin 4-monooxygenase (Photinus pyralis) (P08659 whole entry, looked up): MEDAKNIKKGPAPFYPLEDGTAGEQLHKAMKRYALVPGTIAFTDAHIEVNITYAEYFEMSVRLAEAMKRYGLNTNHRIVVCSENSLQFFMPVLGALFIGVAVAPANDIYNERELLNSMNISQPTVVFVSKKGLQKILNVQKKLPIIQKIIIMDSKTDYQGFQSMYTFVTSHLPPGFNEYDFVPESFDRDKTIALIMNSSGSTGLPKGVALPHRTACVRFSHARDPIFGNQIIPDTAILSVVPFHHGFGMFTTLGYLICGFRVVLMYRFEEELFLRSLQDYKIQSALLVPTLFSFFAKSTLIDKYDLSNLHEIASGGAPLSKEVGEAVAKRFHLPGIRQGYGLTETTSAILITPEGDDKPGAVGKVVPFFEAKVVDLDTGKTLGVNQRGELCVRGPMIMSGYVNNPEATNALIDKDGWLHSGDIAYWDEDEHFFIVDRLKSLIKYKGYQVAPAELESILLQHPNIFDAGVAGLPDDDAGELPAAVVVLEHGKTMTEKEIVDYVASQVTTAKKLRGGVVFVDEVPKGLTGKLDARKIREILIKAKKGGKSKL
How it was run: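 Quantitative HTS format; KM concentrations of both substrates. Purified P. pyralis FLuc activity quantified from luminescence images.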

[2] = qHTS assay to identify small molecule agonists of the constitutive androstane receptor (CAR) signaling pathway - cell viability counter screen (AID 1224836); further: series mostly up to about 92 µM; nearly all actives have a fitted effect of over 45% in size
How it was run: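 HepG2-CYP2B6-hCAR, 2500 cells/well, 4 h pre-incubation; cpd 15 conc + PK11195 0.75 uM final; 23 h, 37 C/5% CO2; CellTiter-Fluor, fluorescence.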

[3] = target: Thyrotropin receptor (Homo sapiens) (UniProt P16473); assay: qHTS assay to identify small molecule agonists of the thyroid stimulating hormone receptor (TSHR) signaling pathway (AID 1224843; calls by dose curve; further: nearly all actives have a fitted effect of over 45% in size)
Sequence of Thyrotropin receptor (Homo sapiens) (P16473 whole entry, looked up): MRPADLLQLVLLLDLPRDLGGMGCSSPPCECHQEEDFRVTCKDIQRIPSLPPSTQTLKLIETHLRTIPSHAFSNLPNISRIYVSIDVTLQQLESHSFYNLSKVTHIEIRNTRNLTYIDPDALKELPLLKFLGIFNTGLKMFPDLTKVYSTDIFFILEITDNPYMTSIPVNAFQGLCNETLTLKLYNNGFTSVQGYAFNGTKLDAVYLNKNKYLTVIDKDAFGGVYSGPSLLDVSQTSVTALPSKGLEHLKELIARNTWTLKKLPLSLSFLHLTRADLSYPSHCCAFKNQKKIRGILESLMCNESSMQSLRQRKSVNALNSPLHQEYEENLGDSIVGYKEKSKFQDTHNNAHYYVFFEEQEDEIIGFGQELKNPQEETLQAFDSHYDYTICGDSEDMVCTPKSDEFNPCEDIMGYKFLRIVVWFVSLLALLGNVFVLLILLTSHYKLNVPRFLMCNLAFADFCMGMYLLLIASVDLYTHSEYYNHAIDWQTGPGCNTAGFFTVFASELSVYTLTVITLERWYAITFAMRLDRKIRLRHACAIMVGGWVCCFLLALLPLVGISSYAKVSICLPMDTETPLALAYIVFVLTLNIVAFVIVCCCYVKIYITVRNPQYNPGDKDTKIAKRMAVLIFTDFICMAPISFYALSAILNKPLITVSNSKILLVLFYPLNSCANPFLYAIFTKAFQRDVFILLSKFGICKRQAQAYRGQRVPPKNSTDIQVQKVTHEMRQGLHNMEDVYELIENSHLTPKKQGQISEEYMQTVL
How it was run: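 Cell line HEK293 with TSHR; density 800/well. Exposure 30 min RT. Readout HTRF cAMP (cAMP-d2/anti-cAMP-cryptate), 1 h RT before reading.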

[4] = qHTS assay to identify small molecule agonists of the hypoxia (HIF-1) signaling pathway - cell viability counter screen (AID 1224844; calls by dose curve; further: nearly all actives have a fitted effect of over 50% in size; further: potency means the concentration at half of the fitted maximal effect)
How it was run: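 Cells (HRE-bla ME-180, 2,000 per well) sat 5 hrs at 37C, got compound for 17 hrs, were read for CCF4-AM FRET, and were finally lysed with CellTiter-Glo for a 30 min room-temperature luminescence read.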

[5] = target: Nuclear receptor subfamily 1 group I member 3 (Homo sapiens) (UniProt Q14994); assay: qHTS assay to identify small molecule agonists of the constitutive androstane receptor (CAR) signaling pathway (AID 1224839); further: nearly all actives have a fitted effect of over 15% in size; further: potency means the concentration at half of the fitted maximal effect;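 on activation: HepG2 cells stably carrying human CAR and a CYP2B6 luciferase reporter; series mostly up to about 92 µM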
Sequence of Nuclear receptor subfamily 1 group I member 3 (Homo sapiens) (Q14994 whole entry, looked up): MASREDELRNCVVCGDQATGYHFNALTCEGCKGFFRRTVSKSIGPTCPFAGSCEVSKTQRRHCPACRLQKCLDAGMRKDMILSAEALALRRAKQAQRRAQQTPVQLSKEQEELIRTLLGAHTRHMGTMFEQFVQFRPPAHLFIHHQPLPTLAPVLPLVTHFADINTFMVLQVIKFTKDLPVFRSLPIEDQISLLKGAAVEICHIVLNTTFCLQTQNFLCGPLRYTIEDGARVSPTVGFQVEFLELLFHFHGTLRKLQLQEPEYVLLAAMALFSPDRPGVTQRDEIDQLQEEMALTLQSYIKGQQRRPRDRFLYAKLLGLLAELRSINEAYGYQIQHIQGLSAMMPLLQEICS
How it was run: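 HepG2-CYP2B6-hCAR cells, 2500/well, 4 h pre-incubation; compounds 15 conc.; PK11195 0.75 uM final; 24 h, 37 C/5% CO2; ONE-Glo luciferase read.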

[6] = qHTS assay to identify small molecule agonists of the estrogen related receptor signaling pathway with the pleiotropic PPARgamma coactivator (PGC) from Tox21 10K library (AID 1224842); further: nearly all actives have a fitted effect of over 15% in size
How it was run: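 PGC/ERR reporter cells (NTP line) were seeded 2,000 per well, rested 6 h at 37 C/5% CO2, then pin-dosed with compounds in DMSO for 18 h at 37 C; luciferase read by One-Glo luminescence after 30 min at room temperature.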

[7] = qHTS assay to identify small molecule antagonists of the constitutive androstane receptor (CAR) signaling pathway - cell viability counter screen (AID 1224837); further: nearly all actives have a fitted effect of over 45% in size; further: potency means the concentration at half of the fitted maximal effect; on activity change, negative = cytotoxicity: series mostly up to about 92 µM
How it was run: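 Counter screen run in HepG2-CYP2B6-hCAR cells: 4 hr settle, compound titration (15 concentrations) with 50 nM CITCO, 23 hr at 37 C/5% CO2, CellTiter-Fluor fluorescence.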

[8] = qHTS assay to identify small molecule antagonists of the estrogen related receptor signaling pathway with the pleiotropic PPARgamma coactivator (PGC) from Tox21 10K library - cell viability counter screen (AID 1224840; active means well fitted cell-killing curve with a large enough effect in the repeat runs, not every such curve was filed as active; further: nearly all actives have a fitted effect of over 40% in size; further: potency means the concentration at half of the fitted maximal effect)
How it was run: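 Following seeding of 2,000 PGC/ERR cells/well and 6 hours' incubation, test compounds were delivered in DMSO. The plates then sat 17.5 hours at 37 C before a fluorogenic live-cell protease reagent (CellTiter-Fluor) was read after 30 min.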

[9] = target: Nuclear receptor subfamily 1 group I member 3 (Homo sapiens) (UniProt Q14994); assay: qHTS assay to identify small molecule antagonists of the constitutive androstane receptor (CAR) signaling pathway (AID 1224838);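 further: HepG2 cells stably expressing hCAR with CYP2B6 luciferase reporter stimulated by CITCO; nearly all actives have a fitted effect of over 40% in size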; further: potency means the concentration at half of the fitted maximal effect
How it was run: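 Cell line: HepG2 double-stable for hCAR and CYP2B6-2.2kb reporter. Agonist: CITCO, 50 nM final. Compounds: 15 concentrations, 24 h, 37 C. Detection: ONE-Glo luminescence.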

[10] = qHTS assay to identify small molecule antagonists of the estrogen related receptor signaling pathway with the pleiotropic PPARgamma coactivator (PGC) from Tox21 10K library (AID 1224841; call rule not given here; further: series mostly up to about 92 µM; actives are mostly falling curves and most rising ones were filed inactive; nearly all actives have a fitted effect of over 50% in size)
How it was run: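 qHTS antagonist format: PGC/ERR cells, 2k/well, compound in DMSO by pin transfer after 6 h attachment, 18 h treatment at 37 C, One-Glo luminescence read at 30 min.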
On the % scale 0 is the no-effect control and ±100 the full control effect.

CC(=O)Nc1ccc(N)cc1
inactive: Potency [1] | Potency [2] | Potency [3] | Potency [4]

CCCCC1C(=O)N(c2ccccc2)N(c2ccc(O)cc2)C1=O (stereo not drawn)
inactive: Potency [1] | Potency [2] | Potency [5] | Potency [6]

C[Si](NC1CCCCC1)(NC1CCCCC1)NC1CCCCC1
inactive: Potency [1] | Potency [7] | Potency [8] | Potency [3]
active: Potency [4] 19.5 µM

CCCCC(CC)CNCC(CC)CCCC (stereo not drawn)
inactive: Potency [1] | Potency [7] | Potency [9] | Potency [5] | Potency [8] | Potency [10] | Potency [6] | Potency [3] | Potency [4]

CCNC(=O)N1CCN(CCCC(c2ccc(F)cc2)c2ccc(F)cc2)CC1
active: Potency [7] 21.1 µM
inactive: Potency [1] | Potency [9] | Potency [4]

CCCOCCOCCO
inactive: Potency [1] | Potency [7] | Potency [9] | Potency [5] | Potency [8] | Potency [3] | Potency [4]

Cc1c(C(=O)NN2CCCCC2)nn(-c2ccc(Cl)cc2Cl)c1-c1ccc(Cl)cc1
active: Potency [9] 23.7 µM | Potency [4] 21.3 µM
inactive: Potency [1] | Potency [7] | Potency [5] | Potency [8] | Potency [3]

Cc1ccc(/C=N/n2c(-c3ccccc3)csc2=S)cc1
inactive: Potency [1] | Potency [7] | Potency [9] | Potency [8] | Potency [10] | Potency [3]
active: Potency [5] 29.8 µM

Cc1cc2nc3ccc(=[N+](C)C)cc-3sc2cc1N
active: Potency [1] 9.77 µM | Potency [7] 10.6 µM | Potency [5] 8.41 µM | Potency [8] 13.3 µM | Potency [4] 5.35 µM
inactive: Potency [6]

O=C(O)c1cccc(O)c1
inactive: Potency [1] | Potency [7] | Potency [9] | Potency [5] | Potency [8] | Potency [3] | Potency [4]

Cc1ccc(S)cc1
inactive: Potency [1] | Potency [7] | Potency [8] | Potency [3] | Potency [4]

Cc1cc(S(=O)(=O)O)ccc1N=Nc1c(O)ccc2ccccc12
active: Potency [1] 25.2 µM | Potency [7] 34.4 µM | Potency [8] 34.4 µM
inactive: Potency [3] | Potency [4]

Nc1nccs1
inactive: Potency [1] | Potency [7] | Potency [8] | Potency [4]

CCC(C(=O)OCCOCCN(CC)CC)c1ccccc1 (stereo not drawn)
inactive: Potency [1] | Potency [2] | Potency [8] | Potency [4]

CCCCC(=O)O[C@]1(C(=O)CO)[C@@H](C)C[C@H]2[C@@H]3CCC4=CC(=O)C=C[C@]4(C)[C@@]3(F)[C@@H](O)C[C@@]21C
active: Potency [4] 34.7 µM
inactive: Potency [1] | Potency [2] | Potency [6]

O=C1NCCN1
inactive: Potency [1] | Potency [2] | Potency [8] | Potency [10] | Potency [6] | Potency [3] | Potency [4]

CC(=O)Nc1ccccc1C
inactive: Potency [1] | Potency [7] | Potency [9] | Potency [5] | Potency [8] | Potency [6] | Potency [3] | Potency [4]

C1COCO1
inactive: Potency [1] | Potency [7] | Potency [5] | Potency [8] | Potency [10] | Potency [6] | Potency [3] | Potency [4]

N#C/C(=C1/SC[C@@H](c2ccc(Cl)cc2Cl)S1)n1ccnc1
inactive: Potency [1] | Potency [7] | Potency [8] | Potency [6] | Potency [3] | Potency [4]

c1cnc2c(n1)CCCC2
inactive: Potency [1] | Potency [2] | Potency [5] | Potency [10] | Potency [6] | Potency [3] | Potency [4]

C=C(C)C(=O)OCCOC(=O)CC(C)=O
inactive: Potency [1] | Potency [2] | Potency [8] | Potency [3] | Potency [4]

C=CCCCCCCCCCCCCCCCC
inactive: activity change, negative = inhibition [1] 0.644% [at 10.5 µM] | activity change, negative = cytotoxicity [7] 3.23% [at 8.39 µM] | viability change, negative = cytotoxic [8] 2.55% [at 8.39 µM] | activity, negative = inhibition [10] -28.3% [at 8.39 µM] | activation [6] 0.156% [at 8.39 µM] | activation [3] -8.53% [at 8.39 µM] | activity change, negative = cytotoxicity [4] 3.26% [at 6.97 µM]

CCC(Cc1ccccc1)(C(=O)c1ccc(N2CCOCC2)cc1)N(C)C (stereo not drawn)
inactive: Potency [1] | Potency [7] | Potency [8] | Potency [6] | Potency [3] | Potency [4]

C[C@]12CCC(=O)C=C1C=C[C@@H]1[C@@H]2CC[C@@]2(C)[C@H]1CC[C@@]21CCC(=O)O1
inactive: Potency [1] | Potency [7] | Potency [8] | Potency [10] | Potency [6] | Potency [3] | Potency [4]

COc1ccccc1N=Nc1c(S(=O)(=O)O)cc2cc(S(=O)(=O)O)cc(NC(C)=O)c2c1O
active: Potency [1] 29.8 µM | Potency [7] 25.7 µM | Potency [8] 25.7 µM
inactive: Potency [5] | Potency [4]

O=C(/C=C/c1ccccc1)OCCCc1ccccc1
active: Potency [1] 17.8 µM
inactive: Potency [7] | Potency [9] | Potency [5] | Potency [8] | Potency [10] | Potency [6] | Potency [3] | Potency [4]

O=S(=O)(c1ccccc1)c1ccc(Cl)cc1
inactive: Potency [1] | Potency [7] | Potency [9] | Potency [8] | Potency [3] | Potency [4]
